Experiments:
Test in all cases: log2 ratio of Biotin-Ahx-Ub-VS probe labelling (fragment/DMSO); higher = less target engagement (more negative = stronger competition), active = hit call of the paper (q ≤ 0.05, log2 ratio ≤ -1)
Settings in all cases: compound concentration: 200 uM; treatment time: 3 h
ALG13 = target: T1, ALG13 (UniProt Q9NP73)
T1 sequence (whole entry): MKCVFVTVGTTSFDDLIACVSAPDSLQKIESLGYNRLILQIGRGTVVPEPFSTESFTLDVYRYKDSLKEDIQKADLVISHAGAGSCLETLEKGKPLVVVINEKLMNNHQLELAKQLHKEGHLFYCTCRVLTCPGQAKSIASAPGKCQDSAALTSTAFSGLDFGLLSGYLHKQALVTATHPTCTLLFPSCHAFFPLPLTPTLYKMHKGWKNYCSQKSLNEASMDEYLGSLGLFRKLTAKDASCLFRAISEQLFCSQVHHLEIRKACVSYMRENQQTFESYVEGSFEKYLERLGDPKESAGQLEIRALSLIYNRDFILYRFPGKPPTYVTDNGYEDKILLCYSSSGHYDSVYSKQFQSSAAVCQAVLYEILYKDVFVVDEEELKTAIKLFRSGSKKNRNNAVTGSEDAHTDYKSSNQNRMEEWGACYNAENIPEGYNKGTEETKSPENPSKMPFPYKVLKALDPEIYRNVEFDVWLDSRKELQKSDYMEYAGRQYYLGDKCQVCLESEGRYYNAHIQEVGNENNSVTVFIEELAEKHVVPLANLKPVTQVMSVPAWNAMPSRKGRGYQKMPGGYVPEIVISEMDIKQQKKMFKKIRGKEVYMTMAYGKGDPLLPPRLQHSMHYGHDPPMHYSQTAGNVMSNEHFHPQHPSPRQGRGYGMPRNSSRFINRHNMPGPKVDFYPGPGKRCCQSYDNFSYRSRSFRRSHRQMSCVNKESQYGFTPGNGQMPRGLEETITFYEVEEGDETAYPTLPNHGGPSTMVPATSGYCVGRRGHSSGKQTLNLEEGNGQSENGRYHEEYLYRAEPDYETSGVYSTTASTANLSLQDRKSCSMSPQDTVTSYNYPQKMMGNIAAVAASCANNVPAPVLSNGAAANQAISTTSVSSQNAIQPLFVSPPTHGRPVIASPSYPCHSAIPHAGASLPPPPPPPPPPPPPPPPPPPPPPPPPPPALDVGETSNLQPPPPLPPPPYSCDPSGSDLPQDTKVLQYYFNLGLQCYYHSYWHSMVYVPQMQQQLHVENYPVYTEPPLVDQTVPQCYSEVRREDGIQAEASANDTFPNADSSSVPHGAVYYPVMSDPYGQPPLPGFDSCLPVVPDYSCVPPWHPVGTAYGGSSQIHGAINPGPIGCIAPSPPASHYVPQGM
How it was run: (§1)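 Labelling with Biotin-Ahx-Ub-VS (0.5 µM final, 1 h) followed a 3 h triplicate treatment of HEK293T lysate (495 µg per sample, Tris/CHAPS/IGEPAL buffer with protease inhibitors) with fragment at 200 µM or vehicle. Labelled DUBs were NeutrAvidin-enriched, digested with LysC and trypsin, and run by diaPASEF LC-MS/MS. The values, average log2 fragment/vehicle ratios by unpaired t-test, come from global-median-normalised Spectronaut label-free quantities. Proteins with ≥2 unique peptides were used.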

ATXN3 = ATXN3 (UniProt P54252)
How it was run: as §1

BAP1 = target: T2, BAP1 (UniProt Q92560)
T2 sequence (whole entry): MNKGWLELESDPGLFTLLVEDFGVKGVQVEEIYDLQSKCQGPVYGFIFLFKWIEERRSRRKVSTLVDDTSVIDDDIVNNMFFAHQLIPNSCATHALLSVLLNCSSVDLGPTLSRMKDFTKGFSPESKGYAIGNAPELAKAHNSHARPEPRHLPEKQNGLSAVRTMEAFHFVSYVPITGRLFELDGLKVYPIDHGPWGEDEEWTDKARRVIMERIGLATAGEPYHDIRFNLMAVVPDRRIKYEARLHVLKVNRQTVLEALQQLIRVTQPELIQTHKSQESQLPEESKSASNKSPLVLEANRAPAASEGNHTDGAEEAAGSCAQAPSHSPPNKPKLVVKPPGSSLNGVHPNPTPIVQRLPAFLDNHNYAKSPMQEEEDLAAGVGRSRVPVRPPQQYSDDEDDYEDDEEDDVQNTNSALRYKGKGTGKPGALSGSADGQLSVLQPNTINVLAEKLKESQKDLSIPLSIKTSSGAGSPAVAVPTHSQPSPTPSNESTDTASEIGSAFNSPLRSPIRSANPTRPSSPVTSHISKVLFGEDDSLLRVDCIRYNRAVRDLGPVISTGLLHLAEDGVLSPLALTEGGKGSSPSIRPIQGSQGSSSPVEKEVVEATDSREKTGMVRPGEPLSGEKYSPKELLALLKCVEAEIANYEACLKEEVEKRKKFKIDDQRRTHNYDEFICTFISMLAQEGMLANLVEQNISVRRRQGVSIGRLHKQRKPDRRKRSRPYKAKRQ
How it was run: as §1

EIF3F = EIF3F (UniProt O00303)
How it was run: as §1

EIF3H = EIF3H (UniProt O15372)
How it was run: as §1

FAM105A = target: T3, FAM105A (UniProt Q9NUU6)
T3 sequence (whole entry): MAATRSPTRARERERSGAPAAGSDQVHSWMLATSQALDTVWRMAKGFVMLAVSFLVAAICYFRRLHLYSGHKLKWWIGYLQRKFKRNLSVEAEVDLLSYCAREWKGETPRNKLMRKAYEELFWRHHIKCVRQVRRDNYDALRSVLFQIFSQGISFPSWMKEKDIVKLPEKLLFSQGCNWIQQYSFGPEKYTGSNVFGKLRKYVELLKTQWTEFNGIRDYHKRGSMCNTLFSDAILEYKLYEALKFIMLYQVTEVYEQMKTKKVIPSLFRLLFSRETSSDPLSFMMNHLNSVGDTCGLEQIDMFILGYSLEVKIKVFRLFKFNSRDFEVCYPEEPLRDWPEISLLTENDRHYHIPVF
How it was run: as §1

OTUB1 = OTUB1 (UniProt Q96FW1)
How it was run: as §1

OTUD4 = target: T4, OTUD4 (UniProt Q01804)
T4 sequence (whole entry): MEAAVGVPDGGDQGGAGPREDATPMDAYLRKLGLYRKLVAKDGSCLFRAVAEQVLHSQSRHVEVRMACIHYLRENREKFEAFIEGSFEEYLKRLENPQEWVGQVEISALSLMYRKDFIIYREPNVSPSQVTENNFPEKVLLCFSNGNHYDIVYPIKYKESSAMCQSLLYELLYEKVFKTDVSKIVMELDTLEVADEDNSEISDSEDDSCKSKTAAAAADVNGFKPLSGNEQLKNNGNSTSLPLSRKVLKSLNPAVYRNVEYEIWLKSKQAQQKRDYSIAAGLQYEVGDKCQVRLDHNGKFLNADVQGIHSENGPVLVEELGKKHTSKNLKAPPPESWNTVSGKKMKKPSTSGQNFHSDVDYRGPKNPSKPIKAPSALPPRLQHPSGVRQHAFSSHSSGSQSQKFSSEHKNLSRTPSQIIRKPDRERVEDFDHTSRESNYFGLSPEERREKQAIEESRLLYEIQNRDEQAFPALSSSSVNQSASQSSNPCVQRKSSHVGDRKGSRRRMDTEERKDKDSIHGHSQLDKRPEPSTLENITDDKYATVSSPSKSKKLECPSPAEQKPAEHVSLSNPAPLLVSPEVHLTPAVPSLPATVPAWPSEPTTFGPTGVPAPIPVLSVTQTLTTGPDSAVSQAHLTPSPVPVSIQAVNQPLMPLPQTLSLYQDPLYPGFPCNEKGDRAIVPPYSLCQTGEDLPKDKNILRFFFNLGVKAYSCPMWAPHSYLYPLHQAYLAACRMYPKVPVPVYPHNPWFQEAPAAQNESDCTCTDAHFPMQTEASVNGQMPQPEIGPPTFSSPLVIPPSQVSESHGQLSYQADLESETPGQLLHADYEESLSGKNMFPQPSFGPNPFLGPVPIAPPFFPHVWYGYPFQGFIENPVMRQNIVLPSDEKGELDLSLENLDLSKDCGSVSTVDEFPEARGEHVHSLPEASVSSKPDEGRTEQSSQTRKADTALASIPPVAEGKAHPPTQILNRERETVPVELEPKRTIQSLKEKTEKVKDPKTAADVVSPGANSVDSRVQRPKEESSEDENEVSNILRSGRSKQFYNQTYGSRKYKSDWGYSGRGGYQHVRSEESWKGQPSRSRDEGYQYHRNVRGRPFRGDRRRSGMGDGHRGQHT
How it was run: as §1

OTUD5 = target: T5, OTUD5 (UniProt Q96G74)
T5 sequence (whole entry): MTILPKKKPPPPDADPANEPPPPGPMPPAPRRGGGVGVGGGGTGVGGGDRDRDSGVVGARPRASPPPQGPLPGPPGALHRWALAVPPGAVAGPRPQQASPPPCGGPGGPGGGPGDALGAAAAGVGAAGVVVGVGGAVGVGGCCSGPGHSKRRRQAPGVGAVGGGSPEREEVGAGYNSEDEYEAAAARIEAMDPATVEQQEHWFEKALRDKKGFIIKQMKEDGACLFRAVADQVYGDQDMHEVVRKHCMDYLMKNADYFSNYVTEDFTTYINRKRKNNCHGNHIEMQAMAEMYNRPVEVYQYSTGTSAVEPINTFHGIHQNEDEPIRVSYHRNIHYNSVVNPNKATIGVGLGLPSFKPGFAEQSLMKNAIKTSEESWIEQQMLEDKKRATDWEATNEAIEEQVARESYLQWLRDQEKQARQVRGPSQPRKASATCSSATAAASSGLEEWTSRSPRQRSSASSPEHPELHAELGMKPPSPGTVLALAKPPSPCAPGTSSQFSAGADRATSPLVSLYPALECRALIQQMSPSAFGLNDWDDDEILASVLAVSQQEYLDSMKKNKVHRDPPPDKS
How it was run: as §1

Measured: log2 ratio of Biotin-Ahx-Ub-VS probe labelling

Sequence of ATXN3 (P54252 whole entry): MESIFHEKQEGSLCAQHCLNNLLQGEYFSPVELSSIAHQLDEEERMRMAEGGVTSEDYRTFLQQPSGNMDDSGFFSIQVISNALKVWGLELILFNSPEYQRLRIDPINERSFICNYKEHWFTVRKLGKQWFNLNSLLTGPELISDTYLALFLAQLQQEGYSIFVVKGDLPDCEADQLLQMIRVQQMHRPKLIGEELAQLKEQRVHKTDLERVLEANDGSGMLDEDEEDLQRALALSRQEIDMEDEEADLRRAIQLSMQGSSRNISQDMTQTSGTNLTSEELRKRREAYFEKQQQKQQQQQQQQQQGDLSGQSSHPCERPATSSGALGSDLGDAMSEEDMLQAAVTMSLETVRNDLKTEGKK
Sequence of EIF3H (O15372 whole entry): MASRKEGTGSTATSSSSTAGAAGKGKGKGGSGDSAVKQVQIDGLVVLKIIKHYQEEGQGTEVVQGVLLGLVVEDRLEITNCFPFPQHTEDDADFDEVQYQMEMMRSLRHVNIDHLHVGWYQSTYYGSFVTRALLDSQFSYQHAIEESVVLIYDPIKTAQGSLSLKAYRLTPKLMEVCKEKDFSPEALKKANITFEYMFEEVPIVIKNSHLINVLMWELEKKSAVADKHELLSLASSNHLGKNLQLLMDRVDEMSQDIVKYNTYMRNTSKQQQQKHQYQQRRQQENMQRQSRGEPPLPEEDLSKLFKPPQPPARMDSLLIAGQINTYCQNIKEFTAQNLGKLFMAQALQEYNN
Sequence of OTUB1 (Q96FW1 whole entry): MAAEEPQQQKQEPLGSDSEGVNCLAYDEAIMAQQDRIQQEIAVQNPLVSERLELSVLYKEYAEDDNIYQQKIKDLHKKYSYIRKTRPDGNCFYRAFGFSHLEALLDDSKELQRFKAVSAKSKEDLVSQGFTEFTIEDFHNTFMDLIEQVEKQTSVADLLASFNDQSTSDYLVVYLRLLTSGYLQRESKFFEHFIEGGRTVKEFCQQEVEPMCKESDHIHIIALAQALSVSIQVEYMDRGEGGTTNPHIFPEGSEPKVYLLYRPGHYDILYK
Sequence of EIF3F (O00303 whole entry): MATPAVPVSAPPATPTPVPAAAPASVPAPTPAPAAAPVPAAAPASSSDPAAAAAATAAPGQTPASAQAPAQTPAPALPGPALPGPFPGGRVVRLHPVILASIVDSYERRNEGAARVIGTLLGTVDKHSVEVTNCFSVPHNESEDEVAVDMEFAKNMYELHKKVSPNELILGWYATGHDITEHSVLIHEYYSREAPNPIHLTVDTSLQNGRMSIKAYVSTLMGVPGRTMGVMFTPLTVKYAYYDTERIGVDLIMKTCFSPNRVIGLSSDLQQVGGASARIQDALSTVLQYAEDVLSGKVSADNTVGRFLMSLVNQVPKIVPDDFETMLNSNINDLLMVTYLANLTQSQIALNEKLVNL

CNC(=O)C1CCN(C(=O)CCl)CC1
inactive: ALG13 0.0075 | ATXN3 -0.0902 | BAP1 -0.309 | EIF3F -0.0903 | EIF3H 0.232 | FAM105A 0.31 | OTUB1 -0.105 | OTUD4 0.0041 | OTUD5 -0.381
